# Laboratory results published in PubChem BioAssay (NCATS).
# A number with no mark means an inactive call. Inconclusive results are not listed. A call without a number means that no potency is given here. Calls of active or inactive are those of the source. Calls come from the whole dose curve; as a rule, active = well fitted curve in the direction sought with a large enough effect; inconclusive = small, poorly fitted or top-dose-only effect, or another doubt; inactive = no such curve, though single readings can be large; an effect the other way counts as inactive or inconclusive.
# Experiments:
# [1] = biological target: Cytochrome P450 3A4 (Homo sapiens) (UniProt P08684); test: qHTS Assay for Inhibitors and Substrates of Cytochrome P450 3A4 (AID 884); note: nearly all actives have a fitted effect of over 50% in size; note: potency is the fitted concentration of half-maximal effect; for activity change, negative = inhibition: series mostly up to about 57 µM
# Sequence of Cytochrome P450 3A4 (Homo sapiens) (P08684 whole entry, looked up): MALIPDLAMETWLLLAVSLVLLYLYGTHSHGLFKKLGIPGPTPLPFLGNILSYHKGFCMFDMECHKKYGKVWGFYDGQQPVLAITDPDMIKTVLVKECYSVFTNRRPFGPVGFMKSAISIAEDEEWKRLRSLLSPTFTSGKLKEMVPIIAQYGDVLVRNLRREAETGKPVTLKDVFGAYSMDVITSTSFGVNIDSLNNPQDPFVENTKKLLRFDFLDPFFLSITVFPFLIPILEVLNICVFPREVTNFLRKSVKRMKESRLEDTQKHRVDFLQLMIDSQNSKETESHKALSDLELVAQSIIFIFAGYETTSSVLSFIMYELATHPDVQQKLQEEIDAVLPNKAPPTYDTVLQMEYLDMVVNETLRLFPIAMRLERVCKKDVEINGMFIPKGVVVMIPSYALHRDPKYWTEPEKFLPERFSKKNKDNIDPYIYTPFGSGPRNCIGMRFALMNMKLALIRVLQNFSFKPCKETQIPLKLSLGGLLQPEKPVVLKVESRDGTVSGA
# Method in brief: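 20 nM human CYP3A4 with 25 uM Luciferin-PPXE (at KM) in 200 mM KPO4, preincubated 10 min with compound; NADPH regeneration started a 60 min RT reaction. Luciferin detected by luminescence, normalized to 57 uM ketoconazole as full inhibition.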
# [2] = Confirmation and Secondary Assay for Modulators of Hemoglobin Beta Chain Splicing at IVS2 654 locus (AID 910);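 note: HeLa cells stably carrying EGFP split by mutant beta-globin IVS2-654 intron; per-well total GFP intensity by laser scanning cytometry after 2-day treatment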
# Method in brief: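 Readout: per-well total peak green fluorescence (488 nm ex, 500–520 nm em) from objects 5–250 µm, reflecting correct splicing of an EGFP-654 reporter. Compounds were applied for 2 days at 37 °C to overnight-plated HeLa EGFP-654 cells; controls were DMSO and 500 nM IVS2-654 PNA.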
# [3] = Confirmation and Secondary Assay for Modulators of Hemoglobin Beta Chain Splicing at IVS2 705 locus (AID 930);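 note: HeLa cells stably expressing the EGFP-705 splicing reporter; GFP fluorescence per well restored by corrected splicing of the IVS2-705 intron in EGFP; series mostly up to about 46 µM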
# Method in brief: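 Per-well GFP, captured at 1 x 8 µm resolution with 488 nm excitation, served as the read-out for HeLa EGFP-705 cells incubated 2 days with test compound versus DMSO.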
# [4] = biological target: Cytochrome P450 2C9 (Homo sapiens) (UniProt P11712); test: qHTS Assay for Inhibitors and Substrates of Cytochrome P450 2C9 (AID 883); note: nearly all actives have a fitted effect of over 60% in size; note: potency is the fitted concentration of half-maximal effect
# Sequence of Cytochrome P450 2C9 (Homo sapiens) (P11712 whole entry, looked up): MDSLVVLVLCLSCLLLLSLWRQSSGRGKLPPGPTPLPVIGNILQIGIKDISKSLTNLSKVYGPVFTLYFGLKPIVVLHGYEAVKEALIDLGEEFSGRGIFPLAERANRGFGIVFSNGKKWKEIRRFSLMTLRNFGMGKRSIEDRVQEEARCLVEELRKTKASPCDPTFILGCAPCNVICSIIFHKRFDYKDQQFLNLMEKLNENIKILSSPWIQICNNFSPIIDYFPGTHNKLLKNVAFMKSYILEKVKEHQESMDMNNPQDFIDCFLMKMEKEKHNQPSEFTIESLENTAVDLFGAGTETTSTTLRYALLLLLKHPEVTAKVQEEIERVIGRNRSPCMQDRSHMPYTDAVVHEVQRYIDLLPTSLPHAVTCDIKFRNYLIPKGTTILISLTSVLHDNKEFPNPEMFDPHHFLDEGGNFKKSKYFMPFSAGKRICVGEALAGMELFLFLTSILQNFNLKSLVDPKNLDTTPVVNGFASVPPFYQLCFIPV
# Method in brief: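 Inhibition of CYP2C9 is scored as loss of luminescence, with 57uM sulphaphenazole defining 100% inhibition. Substrate Luciferin-H is used at 100uM, equal to its KM; enzyme at 10nM in 25mM KPO4, 60 min at 37C with NADPH regeneration.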
# [5] = biological target: Cytochrome P450 3A4 (Homo sapiens) (UniProt P08684); test: qHTS Assay for Activators of Cytochrome P450 3A4 (AID 885); note: nearly all actives have a fitted effect of over 65% in size; note: potency is the fitted concentration of half-maximal effect
# Method in brief: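 Quantitative HTS format: compounds preincubated with 20nM human CYP3A4 and Luciferin-PPXE substrate at KM, reaction started by NADPH regeneration, stopped after 60 min, luciferase luminescence read 20 min later.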
# [6] = Cellular Toxicity (caspase-3) N2a (AID 665);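 note: compound exposure lasted 16 h at 37 °C before readout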
# Method in brief: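 N2a cells, 1500/well, 5 h settle at 37 °C; cpd 16 h, 37 °C; Caspase-Glo 3/7, 1 h RT; luminescence. Norm: DMSO = 0, 10 uM staurosporine = 100%. AC50, Hill fit.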
# [7] = Cellular Toxicity (caspase-3) NIH 3T3 (AID 666)
# Method in brief: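 Luminescence from aminoluciferin released by caspase-3/7 cleavage of a peptide substrate served as read-out. Mouse fibroblast NIH 3T3 cells were exposed to compounds over a concentration range for 16 hours, and AC50 values came from standard Hill modelling.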
# [8] = Cellular Toxicity (caspase-3) Renal Proximal Tubule (AID 667);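 note: cells exposed to compound for 16 hours at 37 °C before detection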
# Method in brief: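 Caspase-Glo 3/7 read-out, rat primary kidney proximal tubule cells. Compound exposure 16 h, 37 °C; detection after 1 h at RT. Activity scaled to DMSO and 10 uM staurosporine.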
# [9] = biological target: Cytochrome P450 2D6 (Homo sapiens) (UniProt P10635); test: qHTS Assay for Inhibitors and Substrates of Cytochrome P450 2D6 (AID 891); details: recombinant CYP2D6, luciferin-ME EGE luminescence; note: potency is the fitted concentration of half-maximal effect; nearly all actives have a fitted effect of over 60% in size
# Sequence of Cytochrome P450 2D6 (Homo sapiens) (P10635 whole entry, looked up): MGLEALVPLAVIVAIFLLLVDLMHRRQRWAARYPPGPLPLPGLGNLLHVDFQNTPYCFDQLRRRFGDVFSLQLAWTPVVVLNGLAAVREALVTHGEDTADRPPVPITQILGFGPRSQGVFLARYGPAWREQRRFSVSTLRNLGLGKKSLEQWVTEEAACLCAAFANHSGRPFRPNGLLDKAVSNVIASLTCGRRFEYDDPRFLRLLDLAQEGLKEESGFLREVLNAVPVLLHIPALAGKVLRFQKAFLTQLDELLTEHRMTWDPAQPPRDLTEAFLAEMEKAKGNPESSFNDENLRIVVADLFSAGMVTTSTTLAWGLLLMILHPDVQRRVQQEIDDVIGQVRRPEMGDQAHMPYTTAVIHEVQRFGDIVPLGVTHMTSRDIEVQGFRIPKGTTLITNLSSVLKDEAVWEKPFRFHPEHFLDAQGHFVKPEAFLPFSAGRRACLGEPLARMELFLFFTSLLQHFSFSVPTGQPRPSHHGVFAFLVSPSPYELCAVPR
# Method in brief: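 Human CYP2D6 (5 nM) with 30 uM Luciferin-ME EGE (at Km) in 100 mM KPO4, compound preincubated 10 min, then NADPH regeneration system for 60 min at room temperature. Luciferin read by luminescence; normalized to 1.43 uM quinidine.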
# [10] = biological target: Cytochrome P450 2C19 (Homo sapiens) (UniProt P33261); test: qHTS Assay for Inhibitors and Substrates of Cytochrome P450 2C19 (AID 899); details: recombinant CYP2C19, luciferin-H EGE luminescence; note: potency is the fitted concentration of half-maximal effect; nearly all actives have a fitted effect of over 60% in size
# Sequence of Cytochrome P450 2C19 (Homo sapiens) (P33261 whole entry, looked up): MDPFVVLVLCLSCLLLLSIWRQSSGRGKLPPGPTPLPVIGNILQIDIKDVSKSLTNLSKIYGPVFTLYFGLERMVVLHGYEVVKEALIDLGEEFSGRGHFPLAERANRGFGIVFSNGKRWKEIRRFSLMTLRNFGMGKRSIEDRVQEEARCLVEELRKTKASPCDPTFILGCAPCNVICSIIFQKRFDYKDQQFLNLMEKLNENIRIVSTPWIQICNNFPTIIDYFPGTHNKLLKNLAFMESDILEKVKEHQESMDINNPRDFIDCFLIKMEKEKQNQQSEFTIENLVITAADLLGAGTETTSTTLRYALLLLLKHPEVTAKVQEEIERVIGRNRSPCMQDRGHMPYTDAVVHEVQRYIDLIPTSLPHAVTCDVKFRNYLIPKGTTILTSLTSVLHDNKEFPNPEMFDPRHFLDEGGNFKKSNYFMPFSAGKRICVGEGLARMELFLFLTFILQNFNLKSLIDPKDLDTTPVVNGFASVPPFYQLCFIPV
# Method in brief: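 5nM enzyme + 10uM Luciferin-H EGE (=KM), 50mM KPO4; cpd pin-transferred, 10 min 37C; NADPH regen, 60 min 37C; stopped w/ luciferin detection reagent, 20 min; luminescence. Normalized to 57uM ketoconazole (AC100).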
smiles,measurement,setting,value
CS(=O)(=O)c1ccc(C2=C(c3ccccc3)C(=O)OC2)cc1,Potency,[1],inactive
same,outcome,[2],inactive
same,outcome,[3],inactive
Cc1cc2nc3c(=O)[nH]c(=O)nc-3n(CC(O)C(O)C(O)CO)c2cc1C (stereo unspecified),Potency,[4],inactive
same,Potency,[1],inactive
same,outcome,[3],inactive
COc1ccnc(CS(=O)c2nc3ccc(OC(F)F)cc3[nH]2)c1OC (stereo unspecified),outcome,[2],inactive
same,outcome,[3],inactive
Cc1ccc(NC(=O)c2cccc(N(C)C)c2)cc1NC(=O)c1ccc(O)cc1,Potency,[4],inactive
O=c1cc(-c2ccc(O)c(O)c2)oc2cc(O)cc(O)c12,Potency,[5],inactive
COc1ccc2ccc(=O)oc2c1CC=C(C)C,outcome,[2],inactive
same,outcome,[3],inactive
CC(NCCc1ccc(O)cc1)C(O)c1ccc(O)cc1 (stereo unspecified),Potency,[1],inactive
same,outcome,[2],inactive
same,outcome,[3],inactive
C[C@@H]1C[C@H]2[C@@H]3CCC4=CC(=O)C=C[C@]4(C)[C@@]3(F)[C@@H](O)C[C@]2(C)[C@@]1(O)C(=O)CO,outcome,[6],inactive
same,outcome,[7],inactive
same,outcome,[8],inactive
CC1(C)OC2CC3C4CC(F)C5=CC(=O)C=CC5(C)C4C(O)CC3(C)[C@]2(C(=O)CO)O1 (stereo partly specified),Potency,[5],inactive
same,outcome,[2],inactive
same,outcome,[3],inactive
CN(C)CCN(Cc1ccc(Cl)cc1)c1ccccn1,Potency,[9],0.02 µM (active)
same,Potency,[10],6.31 µM (active)
CCC(c1ccc(O)cc1)C(CC)c1ccc(O)cc1 (stereo unspecified),outcome,[2],inactive
same,outcome,[3],inactive
CCCCC(C=O)NC(=O)C(CC(C)C)NC(=O)OCc1ccccc1 (stereo unspecified),Potency,[5],inactive
COC1CCC(C(=O)c2ccc3nc4c(cc3c2)CCCO4)CC1 (stereo unspecified),Potency,[1],inactive
same,Potency,[5],5.01 µM (active)
OC(c1cc(C(F)(F)F)nc2c(C(F)(F)F)cccc12)C1CCCCN1 (stereo unspecified),outcome,[2],inactive
same,outcome,[3],inactive
COc1ccc2cc1Oc1ccc(cc1)C[C@H]1c3cc(c(OC)cc3CCN1C)Oc1c(OC)c(OC)cc3c1[C@H](C2)N(C)CC3,Potency,[1],inactive
CCC(=C(CC)c1ccc(O)cc1)c1ccc(O)cc1,Potency,[4],12.6 µM (active)
CN(C)c1ccccc1CN1CCCN(Cc2ccccc2N(C)C)C1c1ccncc1,"activity change, positive = activation",[5],-30.9% [at 11.4 µM]
same,Potency,[9],1.26 µM (active)
CC[C@H](C)C(=O)O[C@H]1C[C@H](O)C=C2C=C[C@H](C)[C@H](CC[C@@H](O)C[C@@H](O)CC(=O)O)[C@H]21,Potency,[1],inactive
NCC1CCC(C(=O)O)CC1 (stereo unspecified),outcome,[2],inactive
same,outcome,[3],inactive
O=C1C(CCC(O)c2ccc(F)cc2)C(c2ccc(O)cc2)N1c1ccc(F)cc1 (stereo unspecified),outcome,[2],inactive
same,outcome,[3],inactive
NC(=O)c1nnn(Cc2cc(Cl)c(C(=O)c3ccc(Cl)cc3)c(Cl)c2)c1N,"activity change, negative = inhibition",[4],52.5% [at 11.4 µM]
Cc1cc(NC(=O)Nc2ccc(N(C)C)cc2)c2cc(F)cc(F)c2n1,Potency,[4],6.31 µM (active)
same,Potency,[1],6.31 µM (active)
same,Potency,[5],inactive
Clc1ccc(COC(Cn2ccnc2)c2ccc(Cl)cc2Cl)c(Cl)c1 (stereo unspecified),Potency,[4],0.316 µM (active)
Cc1ccc2c(c1)C(=O)[C@]1(O)CCN(c3ccccc3)C1=N2,Potency,[5],inactive
CN1CCN2c3ncccc3Cc3ccccc3C2C1 (stereo unspecified),Potency,[4],0.0501 µM (active)
same,Potency,[9],0.501 µM (active)
same,Potency,[10],0.0501 µM (active)
CN1C(=O)C(Cc2c[nH]c3ccccc23)NC1=S (stereo unspecified),Potency,[1],6.31 µM (active)
same,Potency,[5],inactive
NS(=O)(=O)c1cc(Cl)c(Cl)c(S(N)(=O)=O)c1,Potency,[4],inactive
